This is an account of results in PubChem BioAssay AID651681 (Broad Institute, 2012).

Activity calls are given as the source filed them.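 Rule for the calls: active = compound with fitted CDK2 half-maximal potency at or below twice its top tested dose; inconclusive = flat curve near 30 to 70% inhibition, or poor fit; inactive = the rest.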

Sequence of Cyclin-dependent kinase 2 (Homo sapiens) + Cyclin-A2 (Homo sapiens) (P20248 whole entry, looked up, one chain of several): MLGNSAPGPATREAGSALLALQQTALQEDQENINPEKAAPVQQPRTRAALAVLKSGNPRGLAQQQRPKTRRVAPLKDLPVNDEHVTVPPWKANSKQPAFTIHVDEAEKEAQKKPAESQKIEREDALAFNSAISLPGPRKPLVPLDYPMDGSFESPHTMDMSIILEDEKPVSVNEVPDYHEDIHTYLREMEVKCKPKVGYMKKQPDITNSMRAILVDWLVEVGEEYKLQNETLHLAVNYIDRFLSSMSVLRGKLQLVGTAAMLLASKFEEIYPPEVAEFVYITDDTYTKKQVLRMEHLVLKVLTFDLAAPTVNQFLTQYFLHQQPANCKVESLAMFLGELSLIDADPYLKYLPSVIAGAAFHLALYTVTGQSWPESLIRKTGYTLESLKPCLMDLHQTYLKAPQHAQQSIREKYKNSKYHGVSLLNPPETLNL

The assay addresses Cyclin-dependent kinase 2 (Homo sapiens) + Cyclin-A2 (Homo sapiens) (UniProt P20248+P24941). Briefly: CDK2/cyclin A inhibitors, off-target check, dose response, selectivity assay for Dyrk1A inhibitor project, biochemical, dry powder, set 3 (AID 651681). The note with it: CDK2/cyclin A ADP-Glo luminescence, histone H1 peptide; series mostly up to 10 µM.
For `CN(CC(=O)Nc1nc2ccc(Cl)cc2s1)S(=O)(=O)c1ccc(C#N)cc1`, the result was inactive.

As to `COc1ccc2nc(NC(=O)C3CCN(S(=O)(=O)c4cccc5nonc45)CC3)sc2c1`, the outcome was inactive.

`COc1ccc2nc(NC(=O)C3CCN(S(=O)(=O)c4cccc5nsnc45)CC3)sc2c1`: the result was inactive.

Consider `Cc1csc(NC(=O)C2CCCN(S(=O)(=O)c3cccc4nonc34)C2)n1` (configuration not stated), for which the result was inactive.

For `O=C(NCc1ccco1)c1sc2ccccc2c1Cl`, the result was inactive.

Turning to `COc1ccc(CNC(=O)c2sc3ccccc3c2Cl)cc1`, the outcome was inactive.

With `CN(CC(=O)Nc1nc2ccccc2s1)S(=O)(=O)c1ccc(Cl)cc1`, the result was inactive.

Take `COc1ccc2c(Cl)c(C(=O)NCc3ccccc3)sc2c1`: the result was inactive.

On to `CCCCN(c1nc2ccccc2s1)S(=O)(=O)c1ccc(Cl)cc1`, for which the outcome was inactive.

With `COc1ccc2c(Cl)c(C(=O)NCc3cccnc3)sc2c1`, the result was inactive.

As for `CN(CC(=O)Nc1nc2ccc(F)cc2s1)S(=O)(=O)c1ccc(Cl)cc1`, the outcome was inactive.

For `COc1ccc(C2=Nn3c(nnc3-c3ccncc3)SC2)cc1`, the outcome was inactive.

On to `COc1ccc(NC(=O)C2CCCN(S(=O)(=O)c3cccc4nonc34)C2)cc1` (configuration not stated), for which the result was inactive.

For the molecule `O=C(NCc1ccccc1)c1sc2ccccc2c1Cl`, the outcome was inactive.

For the molecule `COc1ccc2nc(NC(=O)C3CCN(S(=O)(=O)c4ccc(C)cc4)CC3)sc2c1`, the outcome was inactive.

Consider `COc1ccc2c(Cl)c(C(=O)NC(C)C)sc2c1`, for which the outcome was inactive.

Regarding `CCOc1ccc2nc(NC(=O)COc3ccc(Cl)c(OC)c3)sc2c1`, the outcome was inactive.

As to `COc1cccc(C2=Nn3c(nnc3-c3ccccc3)SC2)c1`, the result was inactive.

For `CCOc1ccc2nc(NC(=O)C3CCCN(S(=O)(=O)c4cccc5cccnc45)C3)sc2c1` (configuration not stated), the outcome was inactive.

For the molecule `COc1ccc(-c2csc(NC(=O)CSCC(=O)N3CCCC3)n2)cc1`, the outcome was inactive.

For the molecule `COc1ccc(S(=O)(=O)N2CCCC(C(=O)Nc3nc4ccccc4s3)C2)cc1` (configuration not stated), the outcome was inactive.

As for `CN(CC(=O)Nc1nc2ccc(Cl)cc2s1)S(=O)(=O)c1ccc(Cl)cc1`, the outcome was inactive.
